# Laboratory results from article PMC4336329 (PLoS ONE, 2015).
# About 14,000 (4.5%) of roughly 310,000 compounds showed an effect of 50% or more. Effects have a minus sign here. The full list was thinned out, with strong results kept by preference.
# Target: human ether-à-go-go-related gene (hERG) potassium channel (human, UniProt Q12809)
# Experiment: primary screen, population patch clamp on CHO cells stably expressing hERG; higher = less effect of the substance
# 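Also: peak tail current of the secondary pulse compared with the same well before compound.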
# Sequence of human ether-à-go-go-related gene (hERG) potassium channel (Q12809 whole entry, looked up): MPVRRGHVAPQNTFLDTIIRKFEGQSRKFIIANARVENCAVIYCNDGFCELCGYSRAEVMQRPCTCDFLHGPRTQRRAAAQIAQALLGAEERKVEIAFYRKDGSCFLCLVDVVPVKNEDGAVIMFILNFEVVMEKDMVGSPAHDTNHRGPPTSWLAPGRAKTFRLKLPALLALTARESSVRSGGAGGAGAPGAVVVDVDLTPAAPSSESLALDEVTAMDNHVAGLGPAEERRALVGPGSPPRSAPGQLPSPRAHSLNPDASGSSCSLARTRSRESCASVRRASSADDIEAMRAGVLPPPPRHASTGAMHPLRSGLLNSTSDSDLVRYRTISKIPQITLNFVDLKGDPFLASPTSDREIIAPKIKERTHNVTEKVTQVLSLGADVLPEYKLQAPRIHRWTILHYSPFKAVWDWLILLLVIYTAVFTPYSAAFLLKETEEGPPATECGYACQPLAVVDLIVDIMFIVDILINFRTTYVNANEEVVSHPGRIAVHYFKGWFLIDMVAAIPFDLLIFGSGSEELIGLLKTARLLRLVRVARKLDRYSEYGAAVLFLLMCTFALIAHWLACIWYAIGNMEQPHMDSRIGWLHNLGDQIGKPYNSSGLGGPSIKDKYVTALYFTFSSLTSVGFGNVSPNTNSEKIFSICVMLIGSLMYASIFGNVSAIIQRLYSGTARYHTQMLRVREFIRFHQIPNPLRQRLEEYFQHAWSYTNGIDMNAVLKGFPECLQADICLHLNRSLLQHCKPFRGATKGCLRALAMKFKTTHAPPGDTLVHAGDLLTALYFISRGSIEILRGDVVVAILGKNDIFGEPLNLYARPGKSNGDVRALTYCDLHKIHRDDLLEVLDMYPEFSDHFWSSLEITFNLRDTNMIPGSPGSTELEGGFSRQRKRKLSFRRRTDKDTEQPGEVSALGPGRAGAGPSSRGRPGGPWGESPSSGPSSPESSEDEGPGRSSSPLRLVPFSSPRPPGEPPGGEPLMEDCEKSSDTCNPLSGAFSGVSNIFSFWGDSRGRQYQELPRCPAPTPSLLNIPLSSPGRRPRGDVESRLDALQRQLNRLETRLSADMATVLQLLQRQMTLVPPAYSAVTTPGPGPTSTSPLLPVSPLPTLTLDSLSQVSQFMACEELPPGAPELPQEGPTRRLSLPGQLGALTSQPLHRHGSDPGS
row,Compound,"hERG current change (%, negative = inhibition) at 10uM [%]"
1,CN(C)C/C=C/C(O)(c1ccccc1)c1ccccc1,-61.5
2,CCOc1ccc(-c2cc(C(=O)NN3CCN(C)CC3)c3cc(Cl)ccc3n2)cc1,22.5
3,O=C(Nc1cc(=O)[nH]c2ncnn12)c1ccccc1Cl,1.15
4,O=C(CCl)NCCN1C(=O)S/C(=C\c2cccnc2)C1=O,26.1
5,CCCCCCn1c(SCCC)nc2c1c(=O)[nH]c(=O)n2C,-9.85
6,Cc1cccc(C)c1NC(=O)C1CCCN1S(=O)(=O)c1ccc(-c2ccc(=O)[nH]n2)s1 (stereo not shown),-68.2
7,Cl.Nc1nc(N2CCCCC2)nc2ccccc12,-45.8
8,O=C(COc1ccc(Br)cc1)N1CCN(Cc2ccc3c(c2)OCO3)CC1,-53.9
9,CC(C(=O)NCCCn1ccnc1)(c1ccccc1)c1ccccc1.Cl,-73.1
10,CN(c1ccc(C(=O)N2CCOCC2)cc1[N+](=O)[O-])C1CCCCC1,-23.1
11,CCCN1C2CCCC1CC(NC(=S)Nc1cccc(C)c1)C2 (stereo not shown),-44.5
12,CC1C/C(=C/c2cccn2C)C(=O)/C(=C/c2cccn2C)C1 (stereo not shown),9.5
13,CCOc1cc(-c2sc(Nc3ccccc3)n[n+]2-c2ccc(F)cc2)ccc1OC.[Cl-],23.6
14,c1ccc(Nc2nc(N3CCOCC3)nc(N3CCOCC3)n2)cc1,-7.35
15,Cc1cc(C)cc(C(=O)N2CCN=C2SCc2ccc([N+](=O)[O-])cc2)c1,-23.5
16,O=C(O)C(=O)O.OCCNCCCCOc1ccc(OCc2ccccc2)cc1,-32.1
17,COc1cc2c(cc1OC)C(c1cccc(C)c1)CC(=O)N2 (stereo not shown),-10.5
18,CCCNC(=O)C(Cc1ccc(C(F)(F)F)cc1)NC(=O)c1ccc2ccccc2n1 (stereo not shown),14
19,O=S(=O)(c1ccccc1)c1nc(-c2ccco2)oc1NCCCn1ccnc1,-65.6
20,Cc1ccc(NS(=O)(=O)c2cccc(C(=O)O)c2)cc1S(=O)(=O)N1CCCCC1,3.3
21,O=C1CC(NS(=O)(=O)c2cc(F)ccc2F)CN1c1ccc2c(c1)OCCO2 (stereo not shown),-4.13
22,S=C(Nc1ccc(Cl)cc1)N(CCCN1CCOCC1)Cc1ccco1,-26
23,Cc1csc(NC(=O)c2nc(-c3ccccc3)n(-c3ccccc3)n2)n1,-79.2

row,Compound,"hERG current change (%, negative = inhibition) at 10uM [%]"
1,CCCCc1cc(=O)oc2c(C)c(OCC(=O)NCCN3CCOCC3)ccc12,-82.1
2,CCN(Cc1nc(-c2ccc(OC)c(OC)c2)no1)C(=O)c1ccc2c(c1)OCO2,5.32
3,CC1Cc2ccccc2N1S(=O)(=O)c1cccc(C(=O)NCc2ccncc2)c1 (stereo not shown),-34.9
4,CCOc1cc(C(=O)N/N=C/c2ccoc2)cc(OCC)c1OCC,5.67
5,CC(=O)N1CCN(S(=O)(=O)c2cccc(C(=O)N(Cc3ccccc3)c3cccc(C)c3)c2)CC1,-27.4
6,Cc1ccccc1-n1ncc2c1CC(C)(C)CC2NC(=O)CSc1ccncc1 (stereo not shown),-8.26
7,O=C(c1nc2ccccn2c1CN1CCCC(OCc2ccccc2)C1)N1CCCC1 (stereo not shown),-44.8
8,Cc1ccc(C)c(NC(=S)N2CCC(NC(=O)C3CCCCC3)CC2)c1,4.41
9,COc1cc(C(CC(=O)N2CCN(c3ccccc3)CC2)c2c(OC)cc(OC)c3ccc(=O)oc23)cc(OC)c1OC (stereo not shown),-29
10,CCOc1ccc(CN2CCN(Cc3cc4ccccc4o3)CC2CCO)cc1 (stereo not shown),-80.4
11,CCCCCn1c(CN2CCN(C(=O)OCC)CC2)nc2c1c(=O)n(C)c(=O)n2C,-34.6
12,COc1ccc(OC2CCN(S(=O)(=O)c3ccccc3)CC2)cc1,-11.6
13,Cc1cc(C)c(OCC(=O)OCC(=O)N2CCN(C(=O)c3ccco3)CC2)c(C)c1,-30.4
14,CC(C)CCN1CCN(Cc2ccon2)CC1CCO (stereo not shown),4.53
15,CCc1nc(CN2CCN(c3ccc(C(F)(F)F)cn3)CC2)c(C)[nH]1,-55.6
16,O=C(c1cccc(F)c1)N1CCc2ccccc2C1,-7.14
17,COc1ccc(CN(CC(=O)NCc2ccco2)C(=O)CNS(=O)(=O)c2ccc(C)cc2)cc1,-63.3
18,N#Cc1ccsc1NC(=O)COc1ccc(-c2nnco2)cc1,1.95
19,O=C(NC(=S)Nc1ccc(CN2CCCCC2)cc1)c1cccc(OCc2ccccc2)c1,-5.83
20,COc1ccc(C(=O)Oc2coc(CSc3nnc(NC(=O)c4cccs4)s3)cc2=O)cc1,24.2
21,COC(=O)c1ccccc1NC(=O)CC(NCc1ccccc1)C(=O)O (stereo not shown),-20.7
22,O=C(CSc1nnc(CNC(=O)c2ccccc2F)o1)NC1CCCC1,10.7
23,COc1ccc(-n2c(=O)[nH]cc(C(=O)Nc3ccc4c(c3)OCCO4)c2=O)cc1OC,6.18

row,Compound,"hERG current change (%, negative = inhibition) at 10uM [%]"
1,CC(CN(C)Cc1ccccc1)OC(=O)c1ccc2c(c1)OCCO2.Cl (stereo not shown),5.15
2,COc1ccc(-c2c(C)n([O-])c(C)c(-c3ccccc3)[n+]2=O)cc1OC,7.35
3,O=C(CSc1nc2[nH]ncc2c(=O)n1-c1ccccc1)c1ccc2c(c1)OCCO2,-6.39
4,O=C(C1CCN(Cc2ccc(F)cc2)CC1)N1CCN(C/C=C/c2ccccc2)CC1.O=C(O)C(=O)O,-63.6
5,Cc1ccc(OCC(=O)O/N=C(\N)Cc2ccc([N+](=O)[O-])cc2)cc1C,-32.7
6,CCOC(=O)N1CCC(NCCNC(=O)c2ccc(Cl)cc2)CC1,-57.8
7,COc1ccccc1N1CCN(CCc2ccccc2)CC1,-59.4
8,Cc1ccc2sc(N3CCN(C(=O)C4=COCCO4)CC3)nc2c1C,-15.6
9,CC(=O)Nc1ccc(OS(=O)(=O)c2ccc(Cl)cc2)cc1,-24.5
10,Cc1nn(C(=O)CCC(=O)NCc2ccccc2Cl)c2ccccc12,15.2
11,O=C1Nc2cc(C(=O)NCCCN3CCOCC3)ccc2S/C1=C/c1cccc(Cl)c1,9.36
12,O=C(CCc1nnc2ccc(NCc3ccco3)nn12)N1CCN(c2ccccc2)CC1,-56.3
13,O=C(C1CCCN(S(=O)(=O)c2ccc(Br)s2)C1)N1CCN(c2ccccc2)CC1 (stereo not shown),-63.8
14,Cc1ccc2nc(N3CCN(C)CC3)c(C=O)c(=O)n2c1,5.3
15,CCCN1Cc2cccc(C(=O)NC(CC(=O)OCC)c3ccc(OC(C)C)cc3)c2C1=O (stereo not shown),-37.6
16,COc1ccc(/C=C/C(=O)NCC(=O)N/N=C/c2cccs2)cc1,0.0661
17,COc1ccc(/C=N/NC(=O)c2cccnc2)cc1CN1CCN(c2ccc(F)cc2)CC1,-51
18,O=C(c1cc(C2CC2)on1)N1CCN(c2ccc(F)cc2)CC1,-43.4
19,O=C(NCc1cccs1)C1CCN(S(=O)(=O)c2ccc(Br)s2)CC1,-14.8
20,CC1(C)Cc2c(cnn2-c2ccc(F)cc2)C(NC(=O)C(C)(C)O)C1 (stereo not shown),-0.859
21,O=C(CCNC(=O)c1ccc([N+](=O)[O-])cc1)Nc1cc(Cl)ccc1N1CCOCC1,-69.9
22,O=C(COc1ccc(S(=O)(=O)N2CCOCC2)cc1)N1CCOCC1,10.6
23,Cc1nn(C(C)C(=O)NCc2ccccc2F)c(=O)c2nn(-c3ccccc3)c(C)c12 (stereo not shown),13.8

row,Compound,"hERG current change (%, negative = inhibition) at 10uM [%]"
1,Cc1ccc(NC(=O)C(Cc2ccccc2)NC(=O)c2ccco2)cc1 (stereo not shown),-3.13
2,CNC(=O)c1c[nH]n2c(=O)c(Cc3ccccc3F)c(C)nc12,16.9
3,FC(F)(F)COc1nc(N/N=C/c2cccnc2)nc(N2CCCCC2c2ccccn2)n1 (stereo not shown),-60.8
4,CN(CC(=O)NC1CCN(Cc2ccccc2)CC1)S(=O)(=O)c1ccc(Br)s1,-18
5,Cc1ccc(N2CC(C(=O)N3CCC(c4nc5ccccc5[nH]4)CC3)CC2=O)cc1C (stereo not shown),-46.2
6,O=c1[nH]c(-c2ccc(Cl)cc2)cs1,9.25
7,O=C(CCNS(=O)(=O)c1cccc2nsnc12)N1CCN(c2ccccn2)CC1,-24
8,C/C(=N/NC(N)=S)c1cc2ccc(O)cc2oc1=O,21.7
9,Cc1ccccc1CSCC(=O)NCCSc1ccccn1,-3.24
10,O=[N+]([O-])c1nn(-c2ccc3c(c2)OCCO3)n(O)c1=NC1CCN(Cc2ccccc2)CC1,-17.8
11,CCN(CC)C(=O)CSc1nc2cc3c(cc2c(=O)n1Cc1ccc(OC)cc1)OCO3,12.1
12,O=C(c1ccc(C(=O)N2CCCc3ccccc32)nc1)N1CCCc2ccccc21,-9.08
13,CCOC(=O)N1CCN(CCC(=O)Nc2ccc(F)c(F)c2)CC1,0.204
14,COc1c(C)cc(C(=O)C2CCCN(Cc3cccc(O)c3)C2)cc1C (stereo not shown),-23.9
15,COCCN1CCN(C(=O)c2cc(COc3ccc(F)cc3Cl)on2)CC1,-3.91
16,O=C(CCCN1C(=O)c2ccccc2C1=O)N1CCc2ccccc2C1,-27.2
17,CC1CCCN(C(=O)CN2C(=O)C(C)Oc3ccccc32)C1 (stereo not shown),8.2
18,CCN(CC(=O)NCc1ccc(F)cc1)C(=O)/C=C/c1cccs1,-40.9
19,COc1cc(C(=O)N2CCN(CCCc3ccccc3)CC2)cc(OC)c1OC,-9.98
20,CCC(=O)N1N=C(c2ccc(NS(C)(=O)=O)cc2)CC1c1ccc(C)cc1 (stereo not shown),-44.7
21,c1ccc(CNc2nc(-c3cccnc3)nc3ccccc23)cc1,-23.4
22,CC(=O)N1CCN(c2ccc(NC(=O)c3ccc(Br)o3)cc2Cl)CC1,-55.3
